# From PubChem
# The list is not random: actives were taken first. Their share in the collection is about 3.3%.
# HttQ103 aggreg = mutant huntingtin aggregation inhibition; PC12 HttQ103-GFP aggregates, Acumen cytometry, 40 h; Potency, µM (top dose mostly 46.1 µM), for the others: top-dose activity change, negative = inhibition, usual class: inhibitors; 1.1% of 220,000 active; AID 1688; further: potency means the concentration at half of the fitted maximal effect; on the % scale 0 is the no-effect control and ±100 the full control effect; nearly all actives have a fitted effect of over 60% in size
#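 Quantitative HTS on tebufenozide-induced (100 nM) PC12 cells stably expressing polyQ103 Huntingtin exon 1–GFP. Reduction of bright GFP aggregates, detected by laser scanning cytometry after lysis, identified actives across the titration.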
# NPSR antag = blocks cAMP signaling of the human neuropeptide S receptor; Q6W5P4; CHO-NPSR cells, cAMP TR-FRET, antagonist mode; Potency, µM (series often up to 38.3 µM), for inactives: at the top dose activity change, negative = inhibition, actives largely listed as inhibitors; 1% of 220,000 active; AID 1461; further: potency means the concentration at half of the fitted maximal effect; on the % scale 0 is the no-effect control and ±100 the full control effect; nearly all actives have a fitted effect of over 50% in size
# ALOX12 inhib = blocks human 12-lipoxygenase activity; P18054; purified 12-hLO, xylenol orange hydroperoxide absorbance; Potency, µM (highest dose often 57.1 µM), for inactives: at the top dose activity change, negative = inhibition, hits mostly inhibitors; 0.12% of 150,000 active; AID 1452; further: potency means the concentration at half of the fitted maximal effect; on the % scale 0 is the no-effect control and ±100 the full control effect; nearly all actives have a fitted effect of over 55% in size
# Target sequence (P18054 whole entry, looked up): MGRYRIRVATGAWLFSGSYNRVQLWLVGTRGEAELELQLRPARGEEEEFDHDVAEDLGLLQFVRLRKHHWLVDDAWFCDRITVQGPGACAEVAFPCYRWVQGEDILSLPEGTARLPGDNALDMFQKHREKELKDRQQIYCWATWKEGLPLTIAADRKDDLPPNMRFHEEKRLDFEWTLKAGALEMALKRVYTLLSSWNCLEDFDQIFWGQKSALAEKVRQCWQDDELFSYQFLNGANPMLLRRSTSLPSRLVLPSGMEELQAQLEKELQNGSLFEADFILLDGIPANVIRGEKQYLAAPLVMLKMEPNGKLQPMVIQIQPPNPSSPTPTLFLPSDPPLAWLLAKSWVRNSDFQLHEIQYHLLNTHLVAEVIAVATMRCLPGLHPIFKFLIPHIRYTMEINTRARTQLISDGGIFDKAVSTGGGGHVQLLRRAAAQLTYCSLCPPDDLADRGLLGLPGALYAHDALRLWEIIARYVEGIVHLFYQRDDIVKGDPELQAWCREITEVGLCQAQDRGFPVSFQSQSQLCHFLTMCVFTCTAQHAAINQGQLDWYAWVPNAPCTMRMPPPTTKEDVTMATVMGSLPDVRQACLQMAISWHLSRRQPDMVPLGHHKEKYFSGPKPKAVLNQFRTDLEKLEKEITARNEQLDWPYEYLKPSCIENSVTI
#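 Hydroperoxide output read as Fe(III)-xylenol orange absorbance, 573-to-405 nm ratio, after 30 min reaction with 40 uM arachidonic acid. Enzyme: 150 nM purified human 12hLO, 15 min compound preincubation; 25 mM Hepes pH 7.0, room temperature.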
# IMPase inh = cell-permeable inhibitors of inositol monophosphatase (IMPase); P97697; CHO-M1 cells, IP1 accumulation, HTRF TR-FRET ratio; inhibition (IP1 accumulation), % at 46.1 µM; 120,000 tested, under 10 active; active means well fitted curve in the direction sought with a large enough effect in the signal ratio, not every such curve was filed as active; inconclusive means small, poorly fitted or top-dose-only effect, or a change in a side signal; inactive means no such curve, though single readings can be large or run the other way; the % refers to the signal ratio;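 further: cells stimulated with carbachol in lithium chloride buffer; plate controls were DMSO basal wells for no effect and reference inhibitor wells for full effect; higher means more IMPase inhibition seen as more IP1 and lower FRET ratio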
#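 The IP-One HTRF competitive assay in carbachol-stimulated CHO-M1 cells quantifies cellular IP1. Compounds spanned up to 46 uM final, and activity is expressed as AC50 from concentration-response fits of the ratio and donor data.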
# PNC inhibitor = perinucleolar compartment assembly inhibition | PC3M PTB-GFP, PNC prevalence imaging, 16 h; active compounds read low | activity change (PNC), negative = inhibition, % at 10 µM | 3.1% of 140,000 active;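 active means readout at or below -70, meaning at least 70% loss of cells showing the perinucleolar compartment, a nuclear body marking cancer cells; inconclusive means readout between -30 and a set limit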;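 further: plate controls were DMSO wells for no effect and camptothecin positive control wells for full effect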
#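 Compounds are pinned in duplicate onto adhered PC3M cells stably expressing GFP-tagged PTB and incubated 16 h at 37 C. Cells are then fixed, nuclei stained with Hoechst, and PNC-positive cells counted.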
# HTT ATP protect = Huntington cell model cytoprotection by ATP luminescence; PC12 HTT-Q103 induced, cytoprotection, ATP luminescence, 40 h; AID 1471; Potency, µM (highest dose often 56.4 µM), without a hit: cytoprotection (ATP increase), hits mostly activators; 0.14% of 230,000 active; further: potency means the concentration at half of the fitted maximal effect; % of control where 0% means no effect; nearly all actives have a fitted effect of over 45% in size
#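 Huntington model: PC12 line, ecdysone-inducible HTTQ103 exon1–GFP, tebufenozide 100 nM. Test articles in a dose series. Endpoint luminescence from cellular ATP.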
# * marks the source's active call; other numbers are inactive results; u = inconclusive; x = not tested or not shown; [ ] = another dose, or the depositor's remark. Unless noted, the call rests on the fitted dose curve; in most records, active means well fitted curve in the direction sought with a large enough effect; inconclusive means small, poorly fitted or top-dose-only effect, or another doubt; inactive means no such curve, though single readings can be large; an effect the other way counts as inactive or inconclusive.
SMILES,HttQ103 aggreg,NPSR antag,ALOX12 inhib,IMPase inh,PNC inhibitor,HTT ATP protect
O=C(c1cc(F)c(F)cc1Cl)N1CCOCC1,-11%,-7%[46.1 µM],2%,-4,19,-4%[10 µM]
N#CC(c1ccc(O)cc1)N1CCOCC1 (stereo not drawn),14%,3%[46.1 µM],-4%,1,-103*,2%[1.9 µM]
CCc1ccc2n(-c3ccc(OC)cc3)c([S-])c(C(=O)Nc3cc(C)cc(C)c3)[n+]2c1,-24%[9.22 µM],10µM*,x,x,x,-2%[10 µM]
COc1cc2c(cc1OC)[C@H](C)N(CC1C(=O)O[C@@H]3C[C@@]4(C)CCC[C@H](C)[C@@]45OC5[C@H]13)CC2 (stereo partly drawn),x,x,x,x,x,8.9µM*
Cc1ccc(C(C(=O)NC2CCCC2)N2CCCCC2)cc1 (stereo not drawn),1%,3%,2%,0,-17,-1%
N=c1ccn(Cc2ccc(Cl)cc2)cc1,6.3µM*,-22%[46.1 µM],2%,10,u,-83%[0.074 µM]
N#Cc1c(N2CCCC(O)C2)nc(N)c2c(N)nc3c(c12)CC(=O)N3C12CC3CC(CC(C3)C1)C2 (stereo not drawn),18%,u,u,-5,u,-19%
Cc1cc(/C=N/n2cnnc2)c(C)n1-c1ccc(OCc2ccc(Cl)cc2)cc1,2.5µM*,10µM*,-4%,9,1,-63%
COc1cc(C2C(C#N)=C(N)Oc3cc(O)ccc32)cc(OC)c1OC (stereo not drawn),24%,14%[46.1 µM],0%,4,-91*,-103%
COc1ccc(Nc2nc(Nc3ccc(OC)cc3OC)nc(N3CCOCC3)n2)c(OC)c1,x,x,x,1,x,x
Cc1ccc(Cl)cc1NC(=O)CC(O)(C(F)(F)F)C(F)(F)F,16µM*,29%[46.1 µM],-6%,19,15,-21%
Cc1cc(C)nc(NS(=O)(=O)c2ccc(NC(=O)c3ccco3)cc2)n1,-4%,0%[46.1 µM],-6%,-8,-3,-5%
COc1ccccc1N1CCN(C2CCN(C(=O)c3cccs3)CC2)CC1,12%,7%,-21%,3,-119*,13%[10 µM]
O=S(=O)(c1ccc(Cl)s1)N1CCN(Cc2ccccc2)CC1,-4%,-2%[46.1 µM],2%,5,-83*,4%[1.9 µM]
COc1ccc(-n2nnnc2-c2ccccc2)cc1,-16%,2%[46.1 µM],8%,3,-83*,-74%
CCCOc1cc(C)c(S(=O)(=O)n2ccc(C)n2)cc1C,13µM*,u,-9%,9,38,-17%
COc1ccccc1NC(=O)/C(C#N)=C/c1cc([N+](=O)[O-])ccc1N1CCCC1,16%,1%,-3%,-11,-7,4µM*
COc1cccc(C(C(=O)NC2CCCC2)N(CC2CCCO2)C(=O)Cc2cccs2)c1 (stereo not drawn),0%[9.22 µM],12%,x,x,x,11%[10 µM]
CCCCCn1c(NCc2ccccc2OC)nc2ccccc21,x,x,x,12,x,x
COC(=O)c1c(C)[nH]c(C)c1-c1ccccc1Cl,8.9µM*,4%[46.1 µM],-10%,-20,23,-15%
Cc1ccc(Sc2ncnc(N)c2[N+](=O)[O-])cc1,-3%,-10%,-2%,-4,-19,22%[10 µM]
COC(=O)N[C@@H](CCc1ccccc1)/C(C(=O)OC)=C(\C)NCc1ccccc1,x,x,1%,x,x,-5%
CC(C)c1nc2sc3c(=O)[nH]cnc3c2c2c1CCCC2,-2%[9.22 µM],u,x,x,x,19%[10 µM]
CC(=O)OCC(=O)NCC(=O)c1c[nH]c2ccccc12,-8%,8%,-1%,x,-100*,x
O=C(N/N=C/c1ccc(O)cc1)c1[nH]c2ccc(Br)cc2c1-c1ccccc1,-10%,7%,-12%,x,-5,-69%[10 µM]
O=C(CCN1C(=O)/C(=C/C=C/c2ccccc2)SC1=S)Nc1ccccn1,18%,-44%,x,x,x,23%
CCCn1c(SCC(=O)Nc2sc(C)c(C)c2C#N)nnc1C(C)C,u,-23%[46.1 µM],1%,-5,u,-11%
CCCOc1ccc(-c2nc3ccccc3c(=O)o2)cc1,x,x,x,3,x,x
COCCNc1nc2c(c(=O)n(C)c(=O)n2C)n1Cc1cccc(C)c1,16µM*,-6%[46.1 µM],-4%,3,-2,-12%[10 µM]
